V-ATPase pH: regulators of yeast V-ATPase proton pumping, primary screen, pHLuorin cytosolic pH fluorescence; S. cerevisiae; response, % at 10 µM; actives 0.37% (n = 350,000); AID 504577, 2011; in the data active = response mostly above about 7.3%, no sharp cut-off; inactive = mostly below about 5.4%; note: actives read high
Yeast superoxide: reduction of superoxide in aged yeast, primary screen, HTS; superoxide response (% of plate mean), % at 10 µM; actives 0.18% (n = 330,000); S. cerevisiae aged cells, superoxide DHE fluorescence; stronger effect = lower value;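 active = superoxide response under a set limit, about three screen SD below normal, cut at about 65% in these data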;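 note: yeast aged for seven days with compound at 30 °C before DHE staining; 100% = average MFI of all compound-treated wells on the plate with controls excluded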
PolyA inh: polyadenylation inhibitors in yeast reporter cells, primary screen, luminescence, S. cerevisiae. AID 1875, 2009. S. cerevisiae SKY197-pL101 polyadenylation reporter, beta-gal luminescence; efflux-impaired pdr1/pdr3 knockout yeast; score 100 = 6 SD above DMSO. actives 0.02% (n = 300,000). activity score, % at 12 µM;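 active = lowest replicate activity score at least 50, where 100 means six control SD above control mean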;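 note: yeast exposed to compound for 9 h at 30 °C; higher score means more reporter readthrough which indicates perturbed polyadenylation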
PKA-R1A activ: activators of PKA-R1A holoenzyme, primary screen, biochemical, fluorescence polarization, Cy5-IP20, bovine R1A, mouse PKAc | cAMP-dependent protein kinase type I-alpha regulatory subunit (Bos taurus) + … | PKA-R1A dissociation; scaled: DMSO 0%, 113 µM cGMP 100% | activation, % at 11.4 µM | actives 0.083% (n = 340,000);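 active = percent activation above the mean of all tested compounds plus 3 SD, cut at about 19% in these data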;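 note: higher means more PKAc released from R1A so a rise in polarization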
PKA-R2B activ: activators of PKA-R2B holoenzyme, primary screen, biochemical, fluorescence polarization, Cy5-IP20, human | cAMP-dependent protein kinase catalytic subunit beta (Homo sapiens) + cAMP-dependent … | PKA-R2B holoenzyme dissociation; R2B truncated from residue 108, S112A mutant; 0% DMSO only, 100% 113 µM cGMP | activation, % at 11.4 µM | actives 0.079% (n = 340,000) | AID 504700, 2011;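 active = activation above a cutoff set at the mean over all compounds plus 3 SD, cut at about 18% in these data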;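 note: higher means more holoenzyme dissociation and a rise in polarization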
Target sequence (P31323 whole entry, looked up, other chains not shown, the tested form may be a part): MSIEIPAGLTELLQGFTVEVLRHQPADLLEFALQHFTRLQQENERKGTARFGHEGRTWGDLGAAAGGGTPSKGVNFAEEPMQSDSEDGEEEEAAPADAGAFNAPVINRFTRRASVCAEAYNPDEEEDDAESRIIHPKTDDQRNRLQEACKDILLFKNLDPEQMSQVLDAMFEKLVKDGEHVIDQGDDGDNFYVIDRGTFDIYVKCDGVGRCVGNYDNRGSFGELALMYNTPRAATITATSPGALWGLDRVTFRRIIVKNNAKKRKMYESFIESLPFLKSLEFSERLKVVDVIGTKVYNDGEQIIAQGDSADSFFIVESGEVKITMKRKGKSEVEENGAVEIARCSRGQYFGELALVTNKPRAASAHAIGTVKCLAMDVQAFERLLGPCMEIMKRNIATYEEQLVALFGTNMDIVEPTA
JMJD2C inh: inhibitors of GASC-1 histone demethylase, primary screen, biochemical, fluorescence, DELFIA europium; AID 2099, 2009; actives 0.069% (n = 330,000); GST-JMJD2C(1-420) H3K9me3 demethylation; inhibition, % at 2.35 µM; Lysine-specific demethylase 4C (Homo sapiens), Q9H3R0;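 active = more than half of a compound's replicate wells show inhibition beyond 50%, single wells judged on their own value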;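 note: signal counts dimethyl H3K9 product captured on neutravidin plate; 0% = median of DMSO wells and 100% = 0.3 times that DMSO median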
V-ATPase pH SP: yeast V-ATPase proton pumping modulators, confirmation, S. cerevisiae, pH-sensitive GFP, second cherry-pick. shares compounds with V-ATPase pH. S. cerevisiae pHLuorin cytosolic pH, V-ATPase proton transport. response, % at 10 µM. actives 2% (n = 980). AID 602197, 2012; in the data active = response above about 24%;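 note: plate controls were vehicle wells for no effect and positive control wells for full effect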
* = called active by the depositor; x = no result given. Only some compounds are listed: those with a hit (about 0.78% of all), similar ones and a draw of the others.

SMILES | V-ATPase pH | Yeast superoxide | PolyA inh | PKA-R1A activ | PKA-R2B activ | JMJD2C inh | V-ATPase pH SP
O=C1C2C3C=CC(CC3)C2C(=O)N1/N=C/c1c(O)ccc2ccccc12 (stereo not given) | 7.5* | 108.3 | 4.0 | -9.1 | -5.0 | 6.7 | -0.9
CCOC(=O)c1[nH]c(=O)c2ccccc2c1O | -5.9 | 130.6 | 2.7 | -5.6 | 3.7 | 2.4 | 2.1
CCOc1ccc(S(=O)(=O)N2CCCCC2)cc1NC(=O)CCNC(=O)c1ccco1 | 7.9 | x | x | 9.1 | 9.2 | x | x
COCCOC(=O)c1c(NC(=O)CNCc2ccco2)sc(C(N)=O)c1C | 10.3* | 108.2 | 3.5 | 0.8 | 9.3 | -29.9 | -1.8
O=C(O)c1cccc(N2C(=O)C=CC2=O)c1 | 1.1 | x | x | -11.8 | -7.5 | x | x
O=C(NCC(=O)N1CCN(c2ccccc2)CC1)c1ccccc1 | -1.3 | 125.6 | 15.7 | -10.4 | -6.2 | 10.9 | x
COc1ccc(-n2c(C)cc(C(=O)CN3C(=O)NC4(CCCc5sccc54)C3=O)c2C)cc1 (stereo not given) | 10.4* | 108.7 | 2.8 | -10.8 | -7.4 | -3.5 | -0.6
O=C(Nc1cccc(Cl)c1)c1cc(S(=O)(=O)NCCc2ccc(Cl)cc2)ccc1F | x | 97.0 | 1.5 | -7.1 | -6.2 | -22.8 | x
Cc1c(NC(=O)COC(=O)C2(c3ccccc3F)CCCC2)c(=O)n(-c2ccccc2)n1C | 10.6* | 81.5 | -23.7 | -2.1 | 9.4 | 3.3 | -1.6
CC1=NOC(=O)/C1=C/c1ccc2c(c1)OCO2 | 11.1* | 81.8 | 6.3 | 4.1 | -0.7 | 10.6 | -31.0
COc1ccc(CCN2CCCn3c2nc2c3c(=O)n(CC(C)C)c(=O)n2C)cc1OC | 0.7 | 95.4 | 4.5 | 1.5 | 5.5 | -2.5 | x
CSc1ncccc1C(=O)OCC(=O)NC1CCCC1 | -2.8 | 124.9 | x | 10.0 | -0.4 | -1.1 | x
O=C(NC1CCc2ccccc21)c1cc(COc2ccc(F)cc2Cl)on1 (stereo not given) | -4.2 | 111.1 | 10.4 | -4.8 | -4.4 | -6.0 | x
C#CCOCCOCCOCCNc1nc(N2CCN(C(=O)CCCCCCCCCCNC(=O)Cn3cc(C[C@@H](C)O)nn3)CC2)nc(N2CCN(C(=O)CCCCCCCCCCNC(=O)[C@@H]([C@H](C)CC)n3cc(CCCCCN)nn3)CC2)n1 | 11.2 | 99.2 | x | -4.3 | -11.2 | 13.0 | x
COc1cc(-c2cc(=O)c3c(O)cc(O)cc3o2)ccc1O | x | 104.3 | -13.3 | x | x | -6.6 | x
CN1C(=O)N(C)C2(c3ccccc3)Nn3c(s/c(=C/c4ccccc4)c3=O)=NC12c1ccccc1 (stereo not given) | 23.2* | 96.6 | 13.5 | -0.4 | -2.3 | -2.4 | -0.5
Cn1nc(C(=O)N2CCN(c3ccc(Cl)cc3)CC2)c2c1-c1ccccc1S(=O)(=O)C2 | 8.6* | 116.9 | -4.4 | 9.9 | 3.0 | -12.9 | -6.2
CN(CC(=O)Nc1ccccc1Br)C(=O)c1cc([N+](=O)[O-])ccc1N1CCOCC1 | 7.0* | 90.7 | -0.8 | -9.6 | -2.5 | 7.6 | -1.1
Cc1cccc(-c2cccc(NC(=O)C3CCCN(C(=O)c4csc(C)n4)C3)c2)c1 (stereo not given) | 0.2 | 109.5 | -1.5 | -0.4 | -1.2 | 22.1 | x
CC(C)OC(=O)CSc1nnc(-c2ccncc2)n1N | 0.2 | 118.7 | -2.7 | -4.0 | -10.8 | 7.7 | x
OCCCn1c(-c2ccccc2)csc1=Nc1ccccc1 | 8.0* | 89.2 | -14.9 | 0.1 | -6.0 | -4.8 | 1.9
Nc1nnc(SCC(=O)Nc2ccc(N3CCOCC3)c(Cl)c2)s1 | 7.4* | 110.1 | -1.2 | -3.7 | -5.7 | -14.9 | -1.0
CCOC(=O)c1c(C)nc2ccccc2c1C | -2.6 | 99.7 | 9.9 | -1.1 | 7.6 | -15.5 | 1.3
O=C(NCCc1ccccc1)C(=O)N/N=C/c1ccc2c(c1)OCO2 | -2.2 | 95.1 | -7.4 | -3.4 | -1.4 | -6.7 | x

Screening results as filed in PubChem.
